The list is not random: actives were taken first. Their share in the collection is about 2.5%.
NPR2 activator – human GC-B receptor activators, primary screen, HEK293 GC-B cells, cGMP TR-FRET, EC30 CNP | activation, % at 10 µM | 0% at EC30 CNP, 100% saturating CNP | 0.11% of 370,000 active | AID 1920062, 2024;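 active means activation at 10 µM reaching about 35% in either raw or pattern-adjusted values, limit read from the data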
HSF1 activator – HSF-1 activators, primary screen, NIH3T3-HGL cells, MG132 stress, luminescence, single point; 1.7% of 300,000 active; activation, % at 9 µM; NIH3T3-HGL HSF-1 luciferase reporter, 8 h; 100% = twice DMSO control signal; AID 504408, 2011;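 active means mean replicate activation of at least 50% with a set share of replicates each reaching 50%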;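 further: 0% = median of the neutral control wells and 100% = twice that signal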
aDG glyco act – activators of alpha-DG glycosylation, primary screen, uHTS, Pro5-aDG cells, AlphaScreen. 0.22% of 360,000 active. alpha-DG glycosylation AlphaScreen (IIH6); 0% Pro5, 100% B10-LARGE cell signal. AID 624168, 2012. activation, % at 10 µM;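 active means activation of at least 8% versus controls, or a plate z-score of at least 8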;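 further: Pro5 are CHO cells carrying HIG-tagged alpha-DG that lacks glycosylation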
DYRK1A inh – rat Dyrk1A kinase inhibitors, primary screen, biochemical, single point, plate reader; ADP-Glo luminescence, NFATc1 peptide; inhibition, % at 12.5 µM; 0.43% of 310,000 active; AID 504441, 2011; in the data active means inhibition above about 50%;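 further: plate controls were vehicle with enzyme for no effect and no enzyme for full effect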
HSF1 inhib – HSF1 inhibitors in luciferase reporter cells, primary screen, cell-based, NIH3T3, luminescence; 0.77% of 300,000 active; activity change, negative = inhibition, % at 7.5 µM (by protocol); AID 2098, 2009; NIH3T3-HGL HSE-luciferase, MG132-induced, luminescence 8 h; active compounds read low;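 active means more than half of replicate wells show activity change below -50%, luminescence cut by over half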;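 further: luciferase reports HSF-1 transcriptional activity via heat shock element; 0% = median of DMSO wells and -100% = zero luminescence signal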
NPR1 activator – GC-A stimulated cGMP production enhancers – HEK293 GC-A cells, cGMP TR-FRET, EC30 ANP, primary screen; activation, % at 10 µM; Atrial natriuretic peptide receptor 1 (Homo sapiens), P16066; 0% at EC30 ANP, 100% saturating ANP; AID 1671463, 2021; 0.14% of 370,000 active; in the data active means activation above about 40%
Target sequence (P16066 whole entry, looked up): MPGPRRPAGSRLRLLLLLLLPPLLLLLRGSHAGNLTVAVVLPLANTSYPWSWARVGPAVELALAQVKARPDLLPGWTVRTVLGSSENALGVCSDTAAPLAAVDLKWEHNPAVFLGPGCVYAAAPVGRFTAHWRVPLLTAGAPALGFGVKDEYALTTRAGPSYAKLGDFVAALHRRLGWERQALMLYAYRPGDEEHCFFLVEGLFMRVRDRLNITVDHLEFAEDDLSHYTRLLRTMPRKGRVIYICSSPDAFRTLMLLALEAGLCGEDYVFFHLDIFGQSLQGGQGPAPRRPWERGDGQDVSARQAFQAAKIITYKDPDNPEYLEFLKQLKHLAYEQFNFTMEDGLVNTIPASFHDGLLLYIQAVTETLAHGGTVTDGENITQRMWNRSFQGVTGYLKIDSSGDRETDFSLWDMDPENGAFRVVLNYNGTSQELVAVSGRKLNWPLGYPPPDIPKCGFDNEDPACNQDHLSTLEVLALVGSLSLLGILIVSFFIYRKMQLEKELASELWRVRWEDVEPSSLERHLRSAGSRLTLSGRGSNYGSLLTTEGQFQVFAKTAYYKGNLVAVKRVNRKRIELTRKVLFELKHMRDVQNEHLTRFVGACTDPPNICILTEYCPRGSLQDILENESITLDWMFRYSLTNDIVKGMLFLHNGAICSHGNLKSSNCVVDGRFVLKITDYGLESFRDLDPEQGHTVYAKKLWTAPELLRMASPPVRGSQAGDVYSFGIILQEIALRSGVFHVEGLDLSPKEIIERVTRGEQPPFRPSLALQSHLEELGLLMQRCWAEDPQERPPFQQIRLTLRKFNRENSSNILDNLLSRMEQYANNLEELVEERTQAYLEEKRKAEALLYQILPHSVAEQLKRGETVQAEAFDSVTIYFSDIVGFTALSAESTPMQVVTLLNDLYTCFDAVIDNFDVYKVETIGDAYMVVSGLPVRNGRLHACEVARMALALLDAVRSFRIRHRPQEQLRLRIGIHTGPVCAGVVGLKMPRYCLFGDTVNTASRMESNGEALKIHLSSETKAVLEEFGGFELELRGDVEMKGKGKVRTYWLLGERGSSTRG
* = called active by the depositor; / = no result given.

SMILES	NPR2 activator	HSF1 activator	aDG glyco act	DYRK1A inh	HSF1 inhib	NPR1 activator
CCCCC(=O)Nc1ccc(C(=O)Nc2ccc(S(=O)(=O)Nc3nccc(C)n3)cc2)cc1	1.2	-72.4	-0.1	-3.5	-64.1*	1.3
COc1ccc(C2CC(O)(c3ccccc3)Oc3cc(OC)c(OC)c(OC)c32)cc1 (stereo unspecified)	-3.6	3.7	0.0	-28.8	-3.7	-2.0
O=C(NCc1c(F)cccc1F)c1cc(COc2c(F)cccc2F)on1	0.3	27.4	0.6	-0.6	2.8	2.1
COc1cc(C2CC(c3cccs3)=NN2C(=O)CCl)ccc1OC(F)F (stereo unspecified)	1.8	-72.5	-0.2	-1.9	-67.1*	-16.6
CC(C)(C)NC(=O)CSc1nc(N)c(NC(=O)c2ccccc2F)c(=O)[nH]1	0.9	7.9	0.0	0.4	-6.0	3.4
COc1cc(/C=C2\CC/C(=C\c3cc(OC)c(OC)c(OC)c3)C2=O)cc(OC)c1OC	8.6	28.1	-0.4	3.5	11.5	4.5
COC(=O)c1ccc(NC(=O)Nc2ccccc2F)cc1	2.6	70.2*	0.5	5.6	35.1	3.4
O=C(NCCN1CCC(n2c(=O)[nH]c3ccccc32)CC1)c1ccc(Cl)cc1	1.4	/	0.0	/	/	-2.4
CC(=O)Nc1ccc(/C=C(\C#N)C(=O)NC2CCCCC2)cc1	-8.0	25.8	0.3	-4.1	-2.8	6.2
CCC(C)NC(=O)C1CCC(CNS(=O)(=O)c2ccc3c(c2)CC(C)N3C(=O)C2CC2)CC1 (stereo unspecified)	3.6	9.4	-0.1	2.3	-2.8	2.1
CC(=C/C(=O)O)/C=C/c1ccc([N+](=O)[O-])cc1	4.4	/	0.0	3.3	/	1.0
Cc1ccccc1/C=C/c1nc2ccccc2c(=O)n1CCc1ccccc1	13.2	24.3	0.0	17.1	2.7	9.9
CCOc1ccccc1-c1noc(CCCC(=O)NC2CCCCC2)n1	-2.5	63.5*	-0.1	4.2	19.8	-5.7
Cc1nc2ccccn2c1C(=O)/C=C/c1ccc(F)cc1	0.8	199.7*	4.1	7.6	175.1	4.7
Cc1cccc(C)c1NCc1nnc(SCC(=O)Nc2nc(-c3ccccc3)cs2)n1-c1ccccc1	1.8	59.9*	0.1	-8.7	24.4	1.4
C(=N\N1CCN(Cc2cccc3ccccc23)CC1)/c1cccnc1	-11.1	62.1*	0.2	8.0	16.4	-6.3
COc1ccc2nc(Nc3ccccc3OC)sc2c1	-2.6	73.2*	-0.3	/	30.3	-5.6
Cc1ccc(C(=O)Cn2nnc3ccccc32)cc1	-1.5	66.7*	-0.2	4.9	26.0	0.4
COc1ccccc1NC(C#N)c1ccccc1OCc1ccccc1 (stereo unspecified)	-5.2	7.3	-0.1	10.1	1.2	0.9
CNCc1c(OCc2ccccc2)ccc2ccccc12	-20.1	5.3	0.1	5.5	-6.1	-36.5
CCn1c2ccccc2c2nnc(SCC(=O)Nc3c(C)n(C)n(-c4ccccc4)c3=O)nc21	-4.5	-26.6	0.4	1.4	-8.3	-3.0
CC1CCN(c2nc3ccccc3nc2C(C#N)C(=O)NC2CCCCC2)CC1 (stereo unspecified)	/	3.4	/	/	4.6	/
CCOc1ncccc1C(=O)NNC(=O)c1cccc(S(=O)(=O)N2CCOCC2)c1	-0.7	/	0.1	/	/	-4.3
CCCCc1n[nH]c2c1/C(=N/OCC)CC(C)(C)C2	-0.8	-77.4	0.0	/	-73.7*	-1.7
c1ccc(N2CCN(c3ccccc3)C2c2ccncc2)cc1	-2.3	17.3	0.0	/	-2.8	-4.7
CCCOc1ccc(-c2c(C(=O)N/N=C/c3ccccc3OCC)nnn2-c2nonc2N)cc1	3.1	-75.2	0.3	-2.8	-68.5*	-0.2
Cc1ccc(CNc2nc(-c3cccs3)nc3ccccc23)cc1	39.2*	15.5	-0.2	5.8	10.5	29.6
C/C(CC(=O)Nc1cccc2c1CCCC2)=N\NC(=O)COc1ccccc1	-6.9	60.7*	0.0	0.6	29.5	0.1

Screening results (PubChem)
